Among all 39,000 compounds or so, about 3,300 (8.5%) were called active. Only a selection was taken, and actives are over-represented in it overall.
Each molecule was assayed on HepG2 (assay: cytotoxicity call (relative viability < 0.9)). Details: 10 µM.

Row | Compound | cytotoxicity call
1 | CCn1nc(-c2cccnc2)nc2c(=O)n(C)c(=O)nc1-2 | active
2 | O=C(NCNC(=O)N[C@H]1C(=O)NC(=O)N1CO)N[C@H]1C(=O)NC(=O)N1CO | inactive
3 | NC(=O)c1cn([C@H]2O[C@@H](CO)[C@H](O)[C@@H]2O)c2ncnc(N)c12 | active
4 | N#Cc1cccnc1 | inactive
5 | COc1cc2c(cc1OC)C(C)NCC2 (stereo not drawn) | inactive
6 | COC(=O)[C@@H]1[C@@H](CO)[C@@H]2Cn3c(cccc3=O)[C@H]1N2C(=O)C1CC1 | inactive
7 | CNCc1cccnc1 | active
8 | Cc1nc(N2CCN(C)CC2)ccc1N | inactive
9 | Cc1ccc(OC(=O)N(C)C[C@H]2OCc3ccccc3-c3c(n(C)c4ccccc34)C(=O)N([C@H](C)CO)C[C@@H]2C)cc1 | active
10 | O=C1CC[C@]2(CCCN(Cc3cnc[nH]3)C2)N1 | inactive
11 | C#CC(C)(O)CC (stereo not drawn) | inactive
12 | O=C(O)[C@H]1C[C@H]2CCCCN2C1 | inactive
13 | Cc1cccc(CC2(N)CC2)c1 | inactive
14 | CC12CCC(=O)C=C1CCC1C2CCC2(C)C(O)CCC12 (stereo not drawn) | inactive
15 | OCc1ccco1 | inactive
16 | CCCCCCCCCCCCCCCC[n+]1ccccc1 | active
17 | O=C1C=C2C(=CCOC2O)O1 (stereo not drawn) | active
18 | O=C1NC(=S)NC(=O)C1c1ccccc1 | inactive
19 | [N-]=[N+]=Nc1ccccc1C[C@@]1(C(=O)NCCN2CCOCC2)N=C(c2ccc(OCCCO)cc2)O[C@@H]1c1ccccc1N=[N+]=[N-] | inactive
20 | Cn1cc(C(=O)Nc2nn[nH]n2)c2ccccc21 | inactive
21 | N#Cc1cccnc1N1CCNCC1 | inactive
22 | CC(C)c1cccc(C(C)C)c1O | active
23 | Cl.N=C(N)NN | inactive

Row | Compound | cytotoxicity call
24 | C=C(C)C1Cc2c(ccc3c(=O)c4c(oc23)COc2cc(OC)c(OC)cc2-4)O1 (stereo not drawn) | inactive
25 | O=C(O)[C@H]1[C@H](C(=O)O)[C@H]2CC[C@@H]1O2 | inactive
26 | Cc1[nH]c2ccccc2c1CN(C)C | inactive
27 | CC(CCc1ccccc1)NC(C)C(O)c1ccc(O)cc1.Cl (stereo not drawn) | inactive
28 | [N-]=[N+]=NCc1ccccc1C[C@]1(C(=O)NCc2ccccc2)N=C(c2ccc(OCCCO)cc2)O[C@H]1c1ccccc1N=[N+]=[N-] | active
29 | COCCCNC(=O)[C@H]1N[C@H]2C[C@@H]1C[C@@H]2F | inactive
30 | CN(C)C1=NC(=O)C2(CCNCC2)N1 | inactive
31 | COC(=O)CC1=C(C(=O)OC)[C@]2(C(=O)Nc3ccccc32)C(C(=O)OC)C(=N)O1 (stereo partly drawn) | inactive
32 | Cc1c(N)nc([C@H](CC(N)=O)NC[C@@H](N)C(N)=O)nc1C(=O)N[C@H](C(=O)N[C@@H](C)[C@H](O)[C@@H](C)C(=O)N[C@@H](C(=O)NCCc1nc(-c2nc(C(=O)NCCC[S+](C)C)cs2)cs1)[C@@H](C)O)[C@@H](O[C@H]1O[C@H](CO)[C@H](O)[C@@H](O)[C@H]1O[C@H]1O[C@H](CO)[C@@H](O)[C@H](OC(N)=O)[C@@H]1O)c1cnc[nH]1 | inactive
33 | CCN(Cc1ccc(Cl)nc1)C(=C[N+](=O)[O-])NC | inactive
34 | CN[C@@H]1[C@@H]2[C@H]3CCN2C[C@H]1O3 | inactive
35 | OCCN1CC2(CCN(c3nccs3)C2)C1 | inactive
36 | CC1(C)CCC(C)(C)c2cc(-c3csc(CC#N)n3)ccc21 | inactive
37 | CCn1cnc2c(Nc3cccc(Cl)c3)nc(N[C@@H]3CCCC[C@@H]3N)nc21 | active
38 | CCCCCCCCCC(=O)O[C@@H]1[C@@H](C)[C@@]2(O)[C@@H](C=C(CO)C[C@]3(O)C(=O)C(C)=C[C@@H]23)[C@@H]2C(C)(C)[C@]12OC(=O)CCCCCCCCC | inactive
39 | Cc1cccc(N2CCNCC2)n1 | inactive
40 | C=CCOC(=O)[C@@H]1[C@H](C(=O)OC)N(C)[C@@H](c2ccccc2)[C@]12C(=O)Nc1ccc(I)cc12 | inactive
41 | N[C@H]1CCN(c2cccnc2)C1 | inactive
42 | NCC[C@H]1COc2ccccc2O1 | inactive
43 | CS(=O)(=O)C1C[C@H]2CC[C@@H](C1)N2 (stereo partly drawn) | inactive
44 | CCC1(C2=NCCN2)Cc2ccccc2O1.Cl (stereo not drawn) | inactive
45 | N[C@H]1Cc2ccccc2[C@@H]1O | inactive
46 | CO[C@H]1[C@H](O)[C@@H](O[C@H]2[C@@H](C)O[C@@H](O[C@H]3[C@H](C)O[C@H](O[C@H]4CC[C@@]5(C)[C@@H](CC[C@@]6(O)[C@@H]5C[C@@H](O)[C@]5(C)[C@]6(O)CC[C@@]5(O)[C@@H](C)O)C4)C[C@@H]3OC)C[C@H]2OC)O[C@@H](C)[C@H]1O | inactive

Row | Compound | cytotoxicity call
47 | C[C@H](CO)N1C[C@H](C)[C@H](CN(C)C(=O)Oc2cccc3ccccc23)OCc2cn(nn2)CCCC1=O | inactive
48 | NC(=O)c1ccc(N)nc1 | active
49 | NC1Cc2ccccc2C1 | inactive
50 | O=C1NC(=O)C(C2(O)C(=O)c3ccccc3C2=O)C(=O)N1 | inactive
51 | CC(=O)OC1CC2C(C)(C)C(=O)C=CC2(C)C2CCC3(C)C(=CC(=O)OC3c3ccoc3)C12C (stereo not drawn) | active
52 | NCCc1ccc(C(=O)c2ccccc2)cc1 | inactive
53 | COc1cc2c(cc1OC)C13CCN4CC5=CCOC6CC(=O)N2C1C6C5CC43 (stereo not drawn) | inactive
54 | Cl.NCCc1ccccc1 | inactive
55 | O=C(O)CC[N+](=O)[O-] | inactive
56 | CS(=O)(=O)c1ccc(C(=O)C2C(=O)CCCC2=O)c([N+](=O)[O-])c1 | inactive
57 | CCCCCC1C(=O)OC(C)C(NC(=O)c2cccc(NC=O)c2O)C(=O)OC(C)C1OC(=O)CC(C)C (stereo not drawn) [ANTIMYCIN A (A1 shown) ] | active
58 | Nc1nc(=O)c2ncn([C@H]3O[C@@H](COP(=O)(O)OP(O)(O)=S)[C@H](O)[C@@H]3O)c2[nH]1 | inactive
59 | C[C@H](N)[C@H](O)c1ccc(O)c(O)c1 | inactive
60 | CO[C@H]1C[C@H](O[C@H]2CC[C@]3(C=O)[C@H]4CC[C@]5(C)[C@@H](C6=CC(=O)OC6)CC[C@]5(O)[C@@H]4CC[C@]3(O)C2)O[C@H](C)[C@H]1O | active
61 | Cl.c1ccc2c(c1)OCC(C1=NCCN1)O2 (stereo not drawn) | active
62 | NCCc1ccncc1 | inactive
63 | C[C@@H]1CN([C@H](C)CO)C(=O)CCCn2nncc2CO[C@H]1CN(C)C(=O)Oc1cccc2ccccc12 | inactive
64 | Cc1cc2c(C(C)C)c(O)c(O)c(C=O)c2c(O)c1-c1c(C)cc2c(C(C)C)c(O)c(O)c(C=O)c2c1O [listing 2 of 2 here] | active
65 | O=C(c1ccco1)N1C[C@H]2CN[C@@H](C2)C1 | inactive
66 | CCCCCCCCCCCCCCCC[n+]1ccccc1.[Cl-] | active
67 | Cc1[nH]c2ccccc2c1CCN | inactive
68 | C[C@H]1O[C@H](C[N+](C)(C)C)C[C@@H]1O | inactive
69 | OC1(c2cccnc2)CCNCC1 | inactive

Row | Compound | cytotoxicity call
70 | O=C1COC2(CNC2)CN1 | inactive
71 | Cc1ccc(OC(=O)N(C)C[C@@H]2OCc3ccccc3-c3c(n(C)c4ccccc34)C(=O)N([C@@H](C)CO)C[C@H]2C)cc1 | inactive
72 | CC(=O)N[C@H]1C(=O)NC(=S)N(c2ccccc2)C1=O | inactive
73 | CO/C1=C\C(C)=C\[C@@H](C)[C@@H](O)[C@@H](C)C/C(C)=C/C=C/[C@H](OC)[C@@H]([C@@H](C)[C@@H](O)[C@H](C)C(=O)/C=C/[C@H](C)[C@H](O)C(C)C)OC1=O | inactive
74 | O[C@H]1CNC[C@@H]1N1CCCCC1 | inactive
75 | CC(C)=CCCC1(C)C=Cc2c(O)c3c(c(CC=C(C)C)c2O1)OC12C(=CC4CC1C(C)(C)OC2(CC=C(C)C(=O)O)C4O)C3=O (stereo not drawn) | inactive
76 | COC1=CC2C3Cc4ccc(OC)c(O)c4C2(CCN3C)CC1=O (stereo not drawn) | inactive
77 | C[C@H](CO)N1C[C@H](C)[C@@H](CN(C)C(=O)Oc2ccccc2)OCc2ccccc2-c2c(n(C)c3ccccc23)C1=O | inactive
78 | COCCCNC(=O)[C@@]1(Cc2ccccc2N=[N+]=[N-])N=C(c2ccc(OCCCO)cc2)O[C@H]1c1ccccc1N=[N+]=[N-] | inactive
79 | Cc1nc[nH]c1CCN | inactive
80 | Cl.NCC(CC(=O)O)c1ccc(Cl)cc1 (racemic) | inactive
81 | Cc1ccc2n[nH]c(CN)c2c1 | inactive
82 | C[C@@H]1CN([C@@H](C)CO)C(=O)c2c(c3ccccc3n2C)-c2ccccc2CO[C@@H]1CN(C)C(=O)Oc1ccccc1 | inactive
83 | CN1C[C@@H](C(=O)O)CN2CCN(C(=O)c3ccncc3F)C[C@@H]2C1 | inactive
84 | Cc1cc2c(C(C)C)c(O)c(O)c(C=O)c2c(O)c1-c1c(C)cc2c(C(C)C)c(O)c(O)c(C=O)c2c1O [listing 1 of 2 here] | inactive
85 | Cl.O=C1CCC2(O)C3Cc4ccc(O)c5c4C2(CCN3CC2CC2)C1O5 (stereo not drawn) | inactive
86 | C[C@@H]1C(=O)NC[C@H]2CN(CC3CC3)C[C@@H]21 | inactive
87 | c1cnc(N2CCOC[C@@]3(CCCNC3)C2)cn1 | inactive
88 | CCOC1OC2OC3(C)CCC4C(C)CCC(C1C)C24OO3 (stereo not drawn) | active
89 | CC(C)(C)[C@]1(O)C[C@@H]2OC(=O)C[C@]23C(=O)O[C@@H]2OC(=O)[C@H](O)[C@]231 | inactive
90 | Nc1nc(Cl)ncc1[N+](=O)[O-] | inactive
91 | CC(C)c1ccc2c(c1)[C@H](O)[C@H](N)CCO2 | inactive
92 | CCn1nnnc1N | inactive

Row | Compound | cytotoxicity call
93 | CN(C)C(=O)Oc1cccc([N+](C)(C)C)c1.[Br-] | inactive
94 | CC(=O)O[C@H]1C[C@@H](OC(C)=O)C(C)(C)[C@@H]2C[C@@H](OC(C)=O)[C@]3(C)[C@H](CC[C@@]4(C)[C@H](c5ccoc5)C[C@H]5O[C@@]534)[C@@]12C | inactive
95 | NCCc1ccc(O)cc1 [listing 1 of 2 here] | inactive
96 | COC(=O)[C@H]1[C@H](CO)[C@H]2Cn3c(ccc(C4=CCCC4)c3=O)[C@@H]1N2S(=O)(=O)c1cn(C)cn1 | inactive
97 | CCCCOC(=O)c1ccccc1C(=O)OCCCC | active
98 | CN1C[C@H]2CN(Cc3nccn3C)C[C@H]2C1=O | inactive
99 | C1CC2(CCN1)OCCO2 | inactive
100 | NC[C@@H](CS(=O)(=O)O)c1ccc(Cl)cc1 | inactive
101 | COCCC(=O)N1C[C@H]2CCN[C@H]2C1 | inactive
102 | CC1(C)C(=O)C=CC2(C)C1=C(O)C(=O)C1(C)C2CCC2(C)C(c3ccoc3)CC3OC321 (stereo not drawn) | active
103 | NCCc1ccc(O)cc1 [listing 2 of 2 here] | inactive
104 | Cl.NCC(=O)c1ccccc1 | inactive
105 | CC1(C)C(=O)C2OC2C2(C)C1CC(O)C1(C)C2CCC2(C)C(c3ccoc3)OC(=O)C3OC321 (stereo not drawn) [1,2alpha-EPOXYDEACETOXYDIHYDROGEDUNIN ] | inactive
106 | NC1(c2ccccc2F)CCCC1 | inactive
107 | COc1c(C[C@@H](C)O)c2c3c(C[C@@H](C)O)c(OC)c(=O)c4c(O)cc5c(c6c(cc(O)c(c1=O)c62)OCO5)c43 | active
108 | OCC(Br)(Br)Br | inactive
109 | CCC1C2CC3C4N(C)c5ccccc5C45CC(C2C5O)N3C1O (stereo not drawn) | inactive
110 | NCCc1cccs1 | inactive
111 | CCN(CC)C(=O)C1=NO[C@]2(CCNC2)C1 | inactive
112 | CCn1cc2nc(N3CCNCC3)[nH]cc-2c1=O | inactive
113 | COC(=O)[C@@]1(Cc2ccccc2CN=[N+]=[N-])N=C(c2ccc(OCCCO)cc2)O[C@H]1c1ccccc1CN=[N+]=[N-] | inactive

Source: the antibiotic and cytotoxicity screens of Wong et al. (2023)
